# Assay results reported in PubChem BioAssay (NCATS).
# Inconclusive results are not listed. A call without a number means that no potency is given here. Activity calls are given as the source filed them. Calls come from the whole dose curve; as a rule, active = well fitted inhibition curve with a large enough effect; inconclusive = small, poorly fitted or top-dose-only effect; inactive = flat fitted curve, though single readings scatter.
# Key:
# Assay in all cases: qHTS profiling for inhibitors of Plasmodium falciparum proliferation (AID 504749); note: nearly all actives have a fitted effect of over 60% in size
# Conditions in all cases: P. falciparum in erythrocytes, SYBR Green DNA, 72 h; series mostly up to 28.7 µM
# [1] = tested on: 7G8
# Procedure, shortened: (§1)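 Parasite proliferation within erythrocytes, 72 h exposure. Endpoint: SYBR Green I fluorescence after overnight lysis at room temperature. Controls: 0.29 uM artemisinin, DMSO.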
# [2] = tested on: CP192
# Procedure, shortened: as §1
# [3] = tested on: CP201
# Procedure, shortened: as §1
# [4] = tested on: CP215
# Procedure, shortened: as §1
# [5] = tested on: CP247
# Procedure, shortened: as §1
# [6] = tested on: CP260
# Procedure, shortened: as §1
# [7] = tested on: CP291
# Procedure, shortened: as §1
# [8] = tested on: CP297
# Procedure, shortened: as §1
# [9] = tested on: CP325
# Procedure, shortened: as §1
# [10] = tested on: CP335
# Procedure, shortened: as §1
# [11] = tested on: DIV14
# Procedure, shortened: as §1
# [12] = tested on: ECU
# Procedure, shortened: as §1
# [13] = tested on: GB4
# Procedure, shortened: as §1
# [14] = tested on: ICS
# Procedure, shortened: as §1
# [15] = tested on: P93_24
# Procedure, shortened: as §1
# [16] = tested on: PC26
# Procedure, shortened: as §1
# [17] = tested on: CP266
# Procedure, shortened: as §1
# [18] = tested on: CP315
# Procedure, shortened: as §1
# [19] = tested on: DIV30
# Procedure, shortened: as §1
# [20] = tested on: PC49
# Procedure, shortened: as §1
# Potency is the fitted concentration of half-maximal effect.
Compound,Potency [1],Potency [2],Potency [3],Potency [4],Potency [5],Potency [6],Potency [7],Potency [8],Potency [9],Potency [10],Potency [11],Potency [12],Potency [13],Potency [14],Potency [15],Potency [16],Potency [17],Potency [18],Potency [19],Potency [20]
CC[C@H](C)[C@H]1O[C@]2(CC[C@@H]1C)C[C@@H]1C[C@@H](C/C=C(\C)[C@H](O[C@@H]3C[C@H](OC)[C@H](O[C@@H]4C[C@H](OC)[C@@H](O)[C@H](C)O4)[C@H](C)O3)[C@@H](C)/C=C/C=C3\CO[C@@H]4[C@H](O)C(C)=C[C@@H](C(=O)O1)[C@]34O)O2,2000 nM (active),1690 nM (active),1510 nM (active),1350 nM (active),1000 nM (active),2240 nM (active),1510 nM (active),1510 nM (active),1350 nM (active),1350 nM (active),1690 nM (active),891 nM (active),1510 nM (active),1260 nM (active),1260 nM (active),1200 nM (active),–,–,–,–
CCN(CC)CC(=O)Nc1c(C)cc(C)cc1C,inactive,inactive,inactive,inactive,inactive,inactive,inactive,inactive,inactive,–,inactive,inactive,inactive,inactive,inactive,inactive,inactive,inactive,inactive,inactive
CN[C@H](C)CCC=C(C)C,50.1 nM (active),953 nM (active),2130 nM (active),601 nM (active),398 nM (active),224 nM (active),953 nM (active),601 nM (active),757 nM (active),239 nM (active),151 nM (active),224 nM (active),135 nM (active),44.7 nM (active),251 nM (active),190 nM (active),536 nM (active),849 nM (active),135 nM (active),282 nM (active)
NC(=O)C1CC2(NC(=O)NC2=O)c2cc(F)ccc2O1 (stereo not drawn),inactive,inactive,inactive,inactive,inactive,inactive,inactive,inactive,inactive,inactive,–,inactive,inactive,inactive,inactive,inactive,inactive,inactive,inactive,inactive
CCCCC(=O)O[C@]1(C(=O)CO)CCC2C3CCC4=CC(=O)CCC4(C)C3C(O)CC21C (stereo partly drawn),12600 nM (active),inactive,inactive,inactive,inactive,–,inactive,inactive,inactive,inactive,inactive,inactive,inactive,–,inactive,inactive,inactive,inactive,inactive,inactive
CC1(C)CC1C(=O)N/C(=C/CCCCSCC(N)C(=O)O)C(=O)O (stereo not drawn),inactive,inactive,inactive,inactive,inactive,–,inactive,inactive,inactive,inactive,inactive,inactive,inactive,inactive,inactive,inactive,inactive,inactive,inactive,inactive
NC(=O)OC[C@@H]1[C@H](NC(=O)/C(=N/OCC(=O)O)c2csc(N)n2)C(=O)N1S(=O)(=O)O,inactive,inactive,inactive,inactive,inactive,inactive,inactive,inactive,inactive,inactive,inactive,inactive,inactive,inactive,inactive,inactive,inactive,inactive,inactive,inactive
CC1(C(=O)O)CCC2(C)CCC3(C)C(=CC(=O)C4C5(C)CCC(O)C(C)(C)C5CCC43C)C2C1 (stereo not drawn),inactive,inactive,inactive,inactive,inactive,inactive,inactive,inactive,inactive,inactive,inactive,inactive,inactive,inactive,inactive,inactive,–,inactive,inactive,inactive
CCC(=O)O[C@]1(C(=O)CCl)[C@@H](C)CC2C3C[C@H](F)C4=CC(=O)C=CC4(C)[C@@]3(F)C(O)CC21C (stereo partly drawn),1580 nM (active),–,–,10700 nM (active),12600 nM (active),11200 nM (active),13500 nM (active),10700 nM (active),16900 nM (active),10700 nM (active),4260 nM (active),3550 nM (active),7570 nM (active),2820 nM (active),10000 nM (active),12000 nM (active),–,–,12000 nM (active),–
C/C(=C(/CCO)SS/C(CCO)=C(\C)N(C=O)Cc1cnc(C)nc1N)N(C=O)Cc1cnc(C)nc1N,inactive,inactive,inactive,inactive,–,–,inactive,inactive,inactive,inactive,inactive,inactive,inactive,inactive,inactive,inactive,inactive,inactive,inactive,inactive
CC1(Cn2ccnn2)[C@H](C(=O)O)N2C(=O)C[C@H]2S1(=O)=O (stereo partly drawn),inactive,inactive,inactive,inactive,inactive,inactive,inactive,inactive,inactive,inactive,inactive,inactive,inactive,inactive,inactive,inactive,inactive,inactive,–,inactive
CC1C(=O)C(=O)C=CN1C (stereo not drawn),inactive,inactive,inactive,inactive,inactive,–,inactive,inactive,inactive,inactive,inactive,inactive,inactive,inactive,inactive,inactive,inactive,inactive,inactive,inactive
CC(CCC(=O)O)C1CCC2C3C(=O)C[C@@H]4CC(=O)CC[C@@]4(C)C3CC(=O)[C@]12C (stereo partly drawn),inactive,inactive,inactive,inactive,inactive,inactive,inactive,inactive,inactive,–,–,inactive,inactive,inactive,inactive,inactive,inactive,inactive,inactive,inactive
CC(=O)OC1C([N+]2(C)CCCCC2)C[C@H]2C3CC[C@H]4C[C@H](OC(C)=O)C([N+]5(C)CCCCC5)CC4(C)C3CCC12C (stereo partly drawn),inactive,–,–,–,inactive,inactive,–,6010 nM (active),–,–,–,inactive,–,inactive,inactive,16900 nM (active),–,–,–,inactive
C=C1NC(=O)c2cc(CN(C)c3ccc(C(=O)N[C@@H](CCC(=O)O)C(=O)O)s3)ccc2N1,inactive,inactive,inactive,inactive,inactive,inactive,–,–,inactive,inactive,–,inactive,–,–,–,–,inactive,inactive,inactive,inactive
OCC(CO)NC1C[C@](O)(CO)[C@@H](O)[C@H](O)[C@H]1O (stereo partly drawn),inactive,inactive,inactive,inactive,inactive,inactive,–,inactive,inactive,inactive,inactive,inactive,inactive,inactive,inactive,inactive,–,inactive,inactive,inactive
CC(CN1CC(=O)NC(=O)C1)N1CC(=O)NC(=O)C1 (stereo not drawn),inactive,–,inactive,–,inactive,inactive,inactive,inactive,inactive,inactive,inactive,inactive,inactive,inactive,inactive,inactive,inactive,inactive,inactive,inactive
Cc1onc(-c2c(F)cccc2Cl)c1C(=O)NC1C(=O)N2C1SC(C)(C)C2C(=O)O (stereo not drawn),inactive,inactive,inactive,inactive,inactive,inactive,inactive,inactive,inactive,inactive,inactive,inactive,inactive,inactive,inactive,inactive,inactive,inactive,inactive,inactive
CCCC(=O)Nc1c(I)cc(I)c(C[C@H](CC)C(=O)O)c1I,inactive,inactive,inactive,inactive,inactive,–,inactive,inactive,inactive,inactive,–,inactive,inactive,inactive,inactive,inactive,inactive,inactive,inactive,inactive
CCC(C(=O)C(C)C(O)C(C)CCc1ccc(C)c(O)c1C(=O)O)C1OC(CC)(C2CC[C@@](O)(CC)C(C)O2)CC1C (stereo partly drawn),501 nM (active),–,1070 nM (active),849 nM (active),794 nM (active),631 nM (active),478 nM (active),601 nM (active),953 nM (active),426 nM (active),953 nM (active),708 nM (active),757 nM (active),631 nM (active),794 nM (active),849 nM (active),1350 nM (active),849 nM (active),601 nM (active),2000 nM (active)
C[S+](C)CC[C@H](N)C(=O)O,inactive,inactive,inactive,inactive,inactive,inactive,inactive,inactive,inactive,inactive,inactive,inactive,inactive,inactive,inactive,inactive,inactive,inactive,inactive,inactive
CCCCCOC(=O)Nc1nc(=O)n(C2O[C@H](C)[C@@H](O)[C@@H]2O)cc1F (stereo partly drawn),inactive,inactive,inactive,inactive,–,inactive,inactive,inactive,inactive,inactive,inactive,inactive,inactive,inactive,inactive,inactive,inactive,inactive,inactive,inactive
